Bioassay records (PubChem BioAssay)
Vc quorum ag-1: inducers of Vibrio cholerae quorum light production without autoinducers, primary screen, BH1578 luxS cqsA deficient, single point. AID 588436, 2011. V. cholerae BH1578 lux reporter, luminescence, 6 h. activation, % at 18.7 µM. actives 0.16% (n = 350,000); in the data active means activation mostly above about 9.7%, no sharp cut-off
GDH-TPI inh: GDH-TPI coupling enzyme inhibitors, primary screen, artefact control for M. tuberculosis FBA inhibitor project, biochemical, absorbance, full deck; actives 1.2% (n = 360,000); inhibition, % at 4.8 µM; AID 588335, 2011; GDH-TPI coupled enzyme counterscreen, NADH absorbance;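 further: 0% = DMSO wells and 100% = wells lacking the enzyme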
CCHFV vOTU inh: CCHFV vOTU protease inhibitors, primary screen, biochemical, Pep-AMC substrate, fluorescence; actives 0.55% (n = 370,000); AID 651958, 2012; Crimean-Congo hemorrhagic fever virus L polyprotein viral ovarian tumor (vOTU) protease …; inhibition, % at 11.5 µM; further: 0% = vehicle wells with enzyme and 100% = no enzyme wells
Mtb FBA inh: Mtb FBA enzyme inhibitors, primary screen, biochemical, fluorescence, strain H37Rv | AID 588726, 2011 | Fructose-bisphosphate aldolase (Mycobacterium tuberculosis (strain ATCC 25618 / H37Rv)), … | purified M. tuberculosis FBA, fluorescence read-out | inhibition, % at 1 µM | actives 2.3% (n = 360,000); in the data active means inhibition above about 27%;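 further: 0% = vehicle and 100% = reference inhibitor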
Target sequence (P9WQA3 whole entry, looked up): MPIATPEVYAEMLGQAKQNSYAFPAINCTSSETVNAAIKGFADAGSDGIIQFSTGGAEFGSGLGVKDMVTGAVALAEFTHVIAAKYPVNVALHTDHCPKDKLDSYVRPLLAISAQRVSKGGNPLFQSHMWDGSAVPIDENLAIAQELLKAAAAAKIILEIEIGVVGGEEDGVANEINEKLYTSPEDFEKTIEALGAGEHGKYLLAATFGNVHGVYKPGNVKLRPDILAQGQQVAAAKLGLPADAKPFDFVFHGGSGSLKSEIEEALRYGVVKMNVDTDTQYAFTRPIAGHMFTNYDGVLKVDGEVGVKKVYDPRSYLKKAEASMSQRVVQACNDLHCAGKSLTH
Vc quorum ag-2: V. cholerae lux activation without autoinducers – BH1578 luxS cqsA deficient, cherry-pick, plate reader, dose response | 620 tested, under 10 active | V. cholerae BH1578 lux reporter, luminescence, 6 h | AID 602243, 2012 | shares compounds with Vc quorum ag-1 | activation, % at 50 µM; call rule not given here
Numbers without * were called inactive; i = inactive; x = no result shown; + = active, no number. Most compounds without a hit are left out; they make up all but 3.9% or so of the library. Unless noted, no stated cut-off is given here; in the data, active means inhibition above about 30%; inactive means the rest.

SMILES | Vc quorum ag-1 | GDH-TPI inh | CCHFV vOTU inh | Mtb FBA inh | Vc quorum ag-2
CCOC(=O)c1cnc(-n2nc(C)cc2C)nc1N(C)C | 12.5 | 6.4 | 8.4 | 5.5 | 2.2
N=c1oc2ccc3ccccc3c2cc1-c1nc(-c2ccccc2)cs1 | -0.2 | -9.9 | -17.6 | 0.6 | x
CCCCc1ccc(Nc2nc(CCC)cc(=O)[nH]2)cc1 | i | -0.8 | 11.4 | -1.1 | x
COCCNC(=S)N(CCCO)Cc1cc2cc3c(cc2[nH]c1=O)OCCO3 | 389.4* | 9.4 | -20.9 | 14.2 | 2.4
O=S(=O)(Nc1ccc(-c2ccc3nncn3n2)cc1)c1ccc(Cl)s1 | 160.2* | 20.4 | -1.7 | 10.6 | -0.1
O=[N+]([O-])c1ccc(NN=Cc2ccccc2O)nc1 | -5.6 | 23.7 | 4.8 | -18.3 | x
CCc1cc(=O)oc2cc(C)cc(OCC(=O)NCC3CCC(C(=O)O)CC3)c12 (stereo not drawn) | -0.3 | 0.0 | -4.3 | 18.9 | x
O=C(NNC(=O)c1ccc(S(=O)(=O)N2CCOCC2)cc1)c1ccccc1 | i | 3.5 | 2.4 | 0.8 | x
COc1ccccc1NC(=O)CN1CCN(c2ccccc2F)CC1 | 35.4* | 11.9 | 13.1 | 6.4 | 95.6
COc1c(/C=N/NC(=O)c2ccccc2O)c(CCN(C)C(C)=O)cc2c1OCO2 | 3.4 | 20.9 | -13.5 | -2.8 | x
COC(=O)/C(C#N)=C1/SC=C(C)N1c1ccccc1 | -0.4 | 26.7 | 12.9 | -3.4 | x
Cc1ccc(Oc2nccc(-c3ccc(Cl)cc3)n2)cc1 | 12.5 | -3.5 | 0.6 | 5.0 | 0.1
COc1ccc(S(=O)(=O)NC(C)C(=O)NCC2CCCO2)cc1OC (stereo not drawn) | i | 5.9 | -1.1 | 3.3 | x
O=C(COC(=O)C1CCN(c2ccc(C(F)(F)F)cn2)CC1)NC1CCCCC1 | 14.3 | -0.7 | 26.1 | 1.1 | -0.3
O=C(COC(=O)[C@H](Cc1c[nH]c2ccccc12)NC(=O)c1ccc(Cl)cc1)Nc1ccc2c(c1)OCO2 | 1.8 | -0.6 | 6.8 | -1.8 | -0.1
CC(=O)c1ccc(OCc2c(-c3ccccc3)nnn2CC(=O)NS(=O)(=O)c2ccc(C)cc2)cc1 | -0.6 | 12.4 | 6.5 | 3.2 | x
O=C(CNc1cccc2ccccc12)N/N=C/c1ccc[nH]1 | -0.5 | -3.2 | -2.1 | 19.2 | x
O=C(CNc1cc(S(=O)(=O)N2CCOCC2)ccc1N1CCCC1)Nc1ccc(Cl)cc1 | 96.9* | 0.0 | 4.6 | 0.2 | 0.0
Clc1ccc(-c2cc(COc3ccc4ccccc4c3)no2)cc1 | 12.5 | -4.1 | -5.0 | 5.4 | -0.1
CC(=O)c1cccc(NC(=O)COC(=O)Cc2ccc(Cl)cc2)c1 | 14.3 | -9.8 | -13.5 | -1.2 | 0.0
CNC(=O)c1cc2cc(OC)ccc2n1CCN(Cc1ccccc1)Cc1ccccc1 | 25.0* | 0.8 | 10.3 | 0.7 | 0.4
CC(=O)N1CCc2cc(S(=O)(=O)NCCC(=O)NCc3ccccc3)ccc21 | x | x | -0.2 | x | x
Cc1onc(-c2c(F)cccc2Cl)c1C(=O)N=C(N)N1CCCC1 | 1.0 | -13.1 | 1.8 | 1.2 | x
CCOC1=C2[C@@H](CN(S(=O)(=O)c3ccc(C)cc3)[C@H]2c2ccccc2Cl)[C@H]2C(=O)NC(=O)[C@H]2C1 | x | x | -7.2 | 0.9 | x
O=[N+]([O-])c1ccc(N(CCO)CCO)c2c1no[n+]2[O-] | 38.5* | 19.5 | 19.4 | -3.6 | 2.1
SMILES | Vc quorum ag-1 | GDH-TPI inh | CCHFV vOTU inh | Mtb FBA inh | Vc quorum ag-2
O=C(NNC(=S)Nc1ccc(Br)cc1)c1cccnc1 | i | 16.9 | 10.6 | -1.2 | x
FC(F)Oc1ccccc1NC(=S)NCc1ccco1 | 12.5 | -0.6 | -0.9 | -0.7 | -0.1
CN(C)CCN(C(=O)c1ccc(N2C(=O)CCC2=O)cc1)c1nc2cc3c(cc2s1)OCCO3 | x | x | 4.6 | x | x
Cc1ccc(S(=O)(=O)Nc2cc(C(=O)NCCN(C)C)ccc2N2CCCCC2)cc1 | 16.7* | 5.4 | 16.4 | 4.4 | 0.3
O=C(CN1CCN(Cc2ccccc2)CC1)NCCNc1ccc([N+](=O)[O-])cn1 | -0.1 | 23.2 | -10.4 | -0.1 | x
COc1c(C)cccc1C(=O)Nc1ccc(OCC(=O)N2CCOCC2)cc1C | 10.8 | 3.2 | 9.6 | -1.9 | 0.0
NS(=O)(=O)c1ccc(CCNC(=O)c2ccc(Cl)c(S(=O)(=O)N3CCCCC3)c2)cc1 | i | -3.5 | 12.7 | -2.0 | x
C=CCOc1c2ccc(C(=O)NCc3ccc(C)cc3)cc2nn1C | -0.6 | -10.0 | -19.6 | 12.5 | x
CC(=O)c1cccc(NC(=O)CSc2nc(=O)n(CCCN3CCOCC3)c3c2CCC3)c1 | 31.2* | 8.4 | -4.6 | 0.5 | 6.5
COc1ccc(O)c(C(=O)CC(=O)c2ccccc2C)c1 | i | 9.5 | -6.1 | 21.6 | x
CCN(CC1COc2ccccc2O1)C(=S)Nc1ccccc1 (stereo not drawn) | 12.5 | 11.4 | -4.9 | 2.8 | 1.4
C=C(C)COc1ccc(-c2ncncc2Oc2ccc(OC)cc2)c(O)c1 | 25.0* | 3.4 | 13.1 | -7.3 | 0.2
Cc1cc2nc3c(nc2cc1C)C1(C(=O)N(C)C)CCC3(C)C1(C)C (stereo not drawn) | x | 9.3 | 6.1 | 3.0 | x
Cn1c(CCNC(=O)c2ccco2)nc2cc(NC(=O)NC3CCCCC3)ccc21 | 7.6* | 5.2 | 8.3 | -1.1 | 0.2
O=C(NCc1ccco1)c1nc2c(nnn2Cc2cccc(Cl)c2)c(=O)[nH]1 | -13.4 | 8.3 | 20.7 | -0.2 | x
CN(C)c1ccc(/C=C(\C#N)c2ccccc2)cc1 | i | 13.8 | x | -0.8 | x
CC(=O)Nc1nonc1NC(C)=O | 25.8* | -5.2 | -4.4 | 3.0 | 0.6
CCN(CC)c1ccc(/C=N/NC(=O)CC(C)C)cc1 | -0.5 | 21.4 | -23.2 | 19.1 | x
Cc1cccc(NC(=O)c2c(O)c3ccccc3n(C)c2=O)c1 | 70.3* | 6.5 | -0.1 | -1.3 | 0.0
O=C(Oc1ccnc2cc(Cl)ccc12)N1CCCCCC1 | 16.7* | 9.7 | 0.2 | 2.1 | 1.3
CCCc1cc(=O)[nH]c(Nc2ccc(N3CCCCC3)cc2)n1 | + | 1.3 | 5.4 | 0.6 | i
CCOC(=O)Nc1ccc(S(=O)(=O)Nc2cc(C)nc(C)n2)cc1 | 12.5 | 3.9 | 12.2 | 1.3 | 12.8
CCOC(=O)c1nc(Nc2ccc(OC)cc2)c2ccccc2n1 | -0.2 | 29.8 | x | 4.4 | x
COC(=O)c1nn(-c2ccc(C)cc2)ccc1=O | 0.7 | -2.6 | 9.1 | -1.4 | x
C=CCN1C(=O)c2ccc(C(=O)Nc3ccccn3)cc2C1=O | i | 0.7 | -2.7 | 2.8 | x
CCOC(=O)c1cnc(-n2nc(C)cc2C)nc1NC1CCCC1 | -1.3 | -3.5 | -1.1 | 4.6 | x
O=C(CCN1C(=O)c2ccccc2C1=O)N1CCN(C2c3ccccc3-c3ccccc32)CC1 | 13.3 | -5.7 | -11.9 | -0.2 | 2.4
COc1ccccc1NC(=O)CN1CCN(C(=O)C2CCCO2)CC1 (stereo not drawn) | 21.8 | 3.1 | 21.0 | -0.1 | 6.3
